Screens from PubChem BioAssay.
LmPK inhibitor: qHTS Assay for Inhibitors of Leishmania Mexicana Pyruvate Kinase (LmPK); Q27686; actives 0.37% (n = 290,000); Potency, µM (series often up to 57.5 µM), for inactives: top-dose activity change, negative = inhibition, usual class: inhibitors; purified LmPK, Kinase-Glo ATP luminescence, 1 h; note: potency is the fitted concentration of half-maximal effect; % is set by controls: 0 for no effect and ±100 for the full control effect
Target sequence (Q27686 whole entry, looked up): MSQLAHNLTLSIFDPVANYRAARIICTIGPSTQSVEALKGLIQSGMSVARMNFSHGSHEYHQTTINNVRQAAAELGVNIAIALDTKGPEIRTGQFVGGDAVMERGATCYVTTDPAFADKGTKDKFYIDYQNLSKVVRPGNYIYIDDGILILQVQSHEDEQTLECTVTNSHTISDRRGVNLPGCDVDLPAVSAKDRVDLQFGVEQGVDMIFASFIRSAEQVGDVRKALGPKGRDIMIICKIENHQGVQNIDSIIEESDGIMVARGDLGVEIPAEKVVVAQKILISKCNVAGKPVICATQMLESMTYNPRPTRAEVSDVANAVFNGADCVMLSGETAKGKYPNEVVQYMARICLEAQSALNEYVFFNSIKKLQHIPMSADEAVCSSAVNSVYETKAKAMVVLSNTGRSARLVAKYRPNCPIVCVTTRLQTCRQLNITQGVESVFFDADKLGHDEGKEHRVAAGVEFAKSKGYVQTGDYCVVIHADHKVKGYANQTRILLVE
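Purified LmPK (0.1 nM) with 0.5 mM PEP and 0.1 mM ADP in imidazole buffer pH 7.2 with MgCl2/KCl, 1 h at room temperature. ATP formed was read by luciferase luminescence and normalized to no-enzyme and uninhibited controls.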
Cycloheximide cs: Cycloheximide Counterscreen for Small Molecule Inhibitors of Shiga Toxin | cell reporter, cycloheximide protein synthesis inhibition counterscreen | max response, % | actives 12% (n = 300,000) | AID 2314, 2010; in the data active = max response mostly above about 13%, no sharp cut-off; inactive = mostly below about 14%; note: read at 38.3 µM for the half of the compounds with a filed dose; 0% is about no effect
RE007 growth inh: qHTS Assay for Inhibitors of the HIV-1 protein Vpr. Potency, µM (top dose mostly 92.2 µM), for inactives: at the top dose activity change, negative = less growth, most hits filed as inhibitors. AID 651644, 2012. S. pombe RE007 Vpr strain, BacTiter-Glo ATP luminescence, 24 h. actives 0.21% (n = 360,000); active = well fitted falling curve with a large enough effect; inconclusive = small, poorly fitted or top-dose-only effect; inactive = no such curve, though single readings can be large or run the other way; note: potency is the fitted concentration of half-maximal effect; % is set by controls: 0 for no effect and ±100 for the full control effect; nearly all actives have a fitted effect of over 50% in size
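Fission yeast strain RE007, carrying one chromosomally integrated HIV-1 vpr copy, was seeded at OD 0.01 in PMG+AL medium with 23 nL pinned compound. After 24 h at 30 °C and 99% humidity, viability was read by BacTiter-Glo luminescence.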
Giardia FBPA inh: qHTS Assay for Inhibitors of Fructose-1,6-bisphosphate Aldolase from Giardia Lamblia; A8B2U2; purified Giardia FBPA; Potency, µM (doses to about 59.6 µM), for the others: at the top dose activity, negative = inhibition, most hits filed as inhibitors; actives 0.71% (n = 290,000); AID 2451, 2010; note: potency is the fitted concentration of half-maximal effect; % is set by controls: 0 for no effect and ±100 for the full control effect; nearly all actives have a fitted effect of over 55% in size
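40 nM FBPA preincubated 10 min at RT with compound (up to 57.5 uM final), then substrate plus GAPDH/TPI/NAD/arsenate coupling and diaphorase/resazurin added. Fluorescence read after 20 min at RT, 525/598 nm.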
Tb PYK inh: qHTS of Trypanosoma Brucei Inhibitors; pyruvate kinase (Trypanosoma brucei), Q57TT1; TbPYK enzyme, Kinase-Glo Plus ATP luminescence, 45 min; Potency, µM (top dose mostly 76.8 µM), without a hit: at the top dose activity, negative = inhibition, hits mostly inhibitors; actives 0.12% (n = 410,000); AID 624173, 2012; note: potency is the fitted concentration of half-maximal effect; % is set by controls: 0 for no effect and ±100 for the full control effect; nearly all actives have a fitted effect of over 50% in size
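Screened from lowest to highest concentration, compounds were pinned into TbPYK/substrate mixtures, and ADP (130 uM final) was added. Plates sat at room temperature for 45 min prior to Kinase-Glo Plus detection by luminescence.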
Shiga toxin inh: A qHTS for Small Molecule Inhibitors of Shiga Toxin. actives 9.2% (n = 290,000). inhibition, % at 38.7 µM. Vero cells, Shiga toxin protein synthesis inhibition reporter; in the data active = inhibition mostly above about 28%, no sharp cut-off; inactive = mostly below about 43%; note: 0% is about no effect
* marks the source's active call; other numbers are inactive results; i = inactive; ? = inconclusive; / = not tested or not shown; + = active, no number; [ ] = dose if it differs, or a comment. Shown is part of a subset that was picked to be rich in hits. Unless noted, calls come from the whole dose curve; as a rule, active = well fitted curve in the direction sought with a large enough effect; inconclusive = small, poorly fitted or top-dose-only effect, or another doubt; inactive = no such curve, though single readings can be large; an effect the other way counts as inactive or inconclusive.

SMILES	LmPK inhibitor	Cycloheximide cs	RE007 growth inh	Giardia FBPA inh	Tb PYK inh	Shiga toxin inh
O=C(Oc1ccccc1)c1ccc2nsnc2c1	-14.7%	52.7*	-21.1%	-4.8%	3.4%	75.1*
COc1ccccc1C(=O)Nc1nnc(SCc2cc(=O)n3ccc(C)cc3n2)s1	/	/	/	/	0.0%	/
Cc1ccc(-c2nc(-c3ccncc3)no2)c(Cl)c1	-4.0%	34.8*	-9.8%	13.6%	-1.8%	/
COc1ccc(C2CC(c3cccs3)=NN2S(C)(=O)=O)cc1 (stereo unspecified)	0.0%	32.4*	5.0%	3.1%	0.7%	120.8*
COc1cccc(Oc2cc(Cl)nc(N)n2)c1	-3.1%	15.7*	6.2%	0.0%	2.6%	20.5*
COc1cccc(CC(=O)Nc2ccc(S(=O)(=O)Nc3nc(C)cc(C)n3)cc2)c1	7.1%[11.5 µM]	-1.5	-11.8%	9.9%	-27.2%	-9.2
COc1ccc(C(=O)CCNc2ccc3c(c2)OCCO3)cc1	1.0%	27.2	?	2.8%	-19.8%	58.6*
Cc1cc(OCCCC(=O)NNC(=O)c2ccncc2)ccc1Cl	-9.3%	-2.1	-7.4%	/	5.5%	15.5
CCOC(=O)C1=CN(C)C=C(C(=O)OCC)C1c1ccsc1	11.4%	16.9*	6.1%[3.69 µM]	2.7%	/	-6.0
c1ccc(-c2nnsc2Sc2ccccn2)cc1	11.7%	31.9*	-7.8%	2.4%	-1.4%	56.2*
O=C1CCCN1CCC(=O)N1CCCC(Nc2ccc(F)c(F)c2)C1 (stereo unspecified)	-6.0%	12.9	1.7%	/	-6.1%	32.7*
C=CCCC(=O)N1CCC(n2nccc2NC(=O)CCCc2ccccc2)CC1	-1.8%	13.1*	-21.3%	/	0.3%	19.6
COc1ccc(NC(c2ccccc2)P(=O)(Oc2ccccc2)Oc2ccccc2)cc1 (stereo unspecified)	4.7%	10.6*	0.1%	-8.2%	-5.7%	-2.6
COc1ccc(OC)c(NC(=O)c2ccc(CSc3nnc(C)s3)cc2)c1	-1.9%	-3.0	-3.0%	0.5%	-7.3%	-3.6
COc1ccc(OC)c(-c2cc(C(=O)NCCCn3ccnc3)no2)c1	-6.1%	-4.7	-8.5%	-2.6%	0.5%	19.6
O=C(NC(=S)Nc1ccccc1Br)c1ccco1	-4.3%	53.9*	-3.5%	-12.8%	-5.3%	98.5*
Cc1cccc(NC(=O)c2ccc3snnc3c2)c1	/	/	/	/	2.2%	/
Cn1ccsc1=NC(=O)c1ccc(Cl)c([N+](=O)[O-])c1	-1.2%	16.5*	-13.4%	-4.2%	3.0%	53.3*
CCOC(=O)CSc1nc2ccc(C)cc2cc1C#N	5.5%	58.9*	-19.5%	-1.2%	3.5%	80.2*
Cc1ccc(O)c(-c2cc(-c3ccccc3[N+](=O)[O-])[nH]n2)c1	0.7%	19.9*	-11.6%	-5.1%	4.1%	44.4*
CCN(CC)c1cc2c(cc1F)c(=O)c(S(=O)(=O)c1ccc(OC)cc1)cn2Cc1ccccc1	/	/	/	/	2.2%	/
CC(=O)Nc1cccc(Oc2cnc3ccccc3n2)c1	-1.0%	17.2*	33.6%	-8.6%	4.1%	45.7*
Oc1ccc(Cl)cc1N=Cc1sc2ccccc2c1Cl	3.0%	41.4*	-26.1%	-21.2%	-6.6%	60.5*
O=C1N=C(O)CN1/N=C\c1ccc(-c2ccc([N+](=O)[O-])cc2)o1	/	/	/	-13.3%	/	/
Cn1cnnc1SCC(=O)NNC(=O)c1ccc(Cl)cc1	-0.5%	-3.4	1.3%	-1.5%	-1.3%	-14.6
SMILES	LmPK inhibitor	Cycloheximide cs	RE007 growth inh	Giardia FBPA inh	Tb PYK inh	Shiga toxin inh
CCOC(=O)CCCc1c[nH]c2ccccc12	-1.7%	7.8	-5.7%	0.7%	-9.2%	37.9
COc1ccc(OC)c(NC(=O)CSc2ccc(-c3cccnc3)nn2)c1	-10.9%	-2.4	4.3%	/	2.6%	-4.4
CCN1CCN(CCCNC(=O)C2CCCN(c3nc4c(C)cc(C)cc4s3)C2)CC1 (stereo unspecified)	-1.4%	13.2*	-12.2%	1.5%	-2.5%	41.8*
CCn1c(SCC(=O)c2ccccc2)nnc1-c1ccoc1C	2.1%	21.5*	-6.0%	-11.6%	7.3%	49.8*
CCCN1CCN(CC2=C(C(=O)OCC)C(c3cccc(OC)c3OC)NC(=O)N2)CC1 (stereo unspecified)	/	/	/	/	-1.3%	/
Cc1ccc(NC(=O)c2ccc(-n3cccn3)c([N+](=O)[O-])c2)cc1C	0.5%	34.2*	-17.8%	-22.6%	-6.5%	45.4*
C=CCOc1ccc(CNn2c(C)n[nH]c2=S)cc1OC	2.6%	27.7*	14.3%	8.5%	?	55.4*
Cc1ccc(NC(=O)c2ccccc2O)cc1	-23.6%	33.6*	31.6µM*	-7.9%	-7.3%	+
COc1ccccc1CN(C)C(=O)CN1C(=O)c2ccccc2C1=O	-4.9%	3.5	-7.9%	10.0%	-6.1%	16.7
N=c1oc2ccc(Cl)cc2cc1C(=O)Nc1ccc(F)cc1	8.8%	23.7*	-10.5%	0.6%	-3.5%	43.7*
Cc1cccc2nc(=S)n(C(=O)c3ccco3)n12	12.6µM*	61.7*	-22.5%	0.3%	-20.1%	197.5*
C=C(C)CSc1nnc(-c2ccccc2)n1N	-4.2%	23.9*	2.0%	-7.2%	-1.4%	74.6*
C#CCOC(C(=O)OCCN(C)C)(c1ccccc1)c1ccccc1	/	/	/	/	-9.8%	/
O=C(/C=C/c1cccnc1)c1ccccc1O	-13.1%	-1.4	/	1.0%	-3.0%	-14.6
Cc1ccc(F)cc1C(=O)N1CCCCC1c1cc(C(=O)Nc2ccccc2)no1 (stereo unspecified)	/	/	-3.4%	/	-1.1%	/
O=C1OCCN1C(=O)[C@H]1[C@H](c2ccc([N+](=O)[O-])cc2)C(c2ccc(F)cc2)=NN1c1ccc(Br)cc1	/	17.7	1.8%	-6.7%	0.7%	i
N=c1oc2ccccc2cc1C(=O)Nc1ccccc1	-4.8%	45.7*	-5.8%	9.5%	-11.4%	116.4*
O=C(Nc1nnc(-c2ccco2)s1)c1ccccc1	-19.4%	44.3*	-11.3%	-6.9%	-7.3%	88.8*
Cc1ccc(NC(=S)Nc2cccc(-c3n[nH]c(=S)o3)c2)cc1	-2.3%	32.4*	10.6%	6.2%	-8.6%	40.2*
CN(CCc1ccccc1)C(=O)c1cccc(NC(=O)Cc2cccc(NC(=O)C3CCN(C(=O)c4ccccc4)CC3)c2)c1	/	/	3.6%	/	2.3%	/
CCNC(=O)C1CCCN(C(=O)c2ccc3c(c2)CCO3)CC1 (stereo unspecified)	/	/	-3.7%[18.4 µM]	/	4.7%	/
CCCC(=O)Nc1cc(C)c(NC(=O)c2ccccn2)cn1	-4.7%	28.1*	-2.4%	-13.2%	4.5%	85.8*
Cc1cccc(-c2nc3cc([N+](=O)[O-])ccc3o2)c1	-29.0%	36.4*	-18.5%	8.4%	-3.9%	92.2*
COc1ccc(N2CCN(S(=O)(=O)c3ccc(C4CCCCC4)cc3)CC2)cc1	/	/	/	/	-0.6%	/
